PubChem BioAssay (NCI)
Compounds without any hit were thinned out: in the full panel of roughly 79,000, 15% have a hit. Activity calls are given as the source filed them. Cut-off read from the data, not from the text of the source: active = growth inhibition above about 70%; inactive = the rest.

What was measured:
[1] = NCI Yeast Anticancer Drug Screen. Data for the rad52 strain (AID 147);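 note: 0% = growth of vehicle-treated control cultures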; details: S. cerevisiae rad52 mutant growth inhibition, hits give high values
Method in brief: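 Screen used a yeast mutant impaired in DNA repair. After compound exposure, growth was measured. Values reflect inhibition compared with vehicle-treated cells.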

[2] = NCI Yeast Anticancer Drug Screen. Data for the wt1 strain (AID 149);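 note: 0% = growth of vehicle-treated wt1 cultures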; details: S. cerevisiae wt1 strain (SPY 50644) growth inhibition, hits give high values
Method in brief: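 Using yeast strain wt1, compound-induced growth inhibition was determined against vehicle-treated cultures.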

[3] = NCI Yeast Anticancer Drug Screen. Data for the rad50EPP+ strain (AID 151);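 note: 0% = growth of vehicle-treated control cultures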; details: S. cerevisiae rad50 mutant strain, hits give high values
Method in brief: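 Exposing the rad50EPP+ strain to each compound, growth was compared with vehicle-only cultures to give inhibition.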

[4] = NCI Yeast Anticancer Drug Screen. Data for the mgt1 strain (AID 153); details: S. cerevisiae mgt1 mutant growth inhibition, hits give high values
Method in brief: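 Genetically defined yeast (mgt1) treated with compound; inhibition of growth expressed against vehicle-treated controls.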

[5] = NCI Yeast Anticancer Drug Screen. Data for the rad50 strain (AID 155);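 note: 0% = growth of vehicle-only cultures of the same strain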; details: S. cerevisiae rad50 strain growth inhibition, hits give high values
Method in brief: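 Relative growth inhibition (compound vs vehicle) was measured in yeast with a defined repair-gene alteration.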

[6] = NCI Yeast Anticancer Drug Screen. Data for the mec2-1 strain (AID 157); details: S. cerevisiae mec2-1 strain, hits give high values
Method in brief: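 Readout is yeast growth inhibition, normalised to vehicle-treated controls, in the mec2-1 strain exposed to compound.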

[7] = NCI Yeast Anticancer Drug Screen. Data for the rad14 strain (AID 159);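 note: 0% = growth of vehicle-treated control cultures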; details: S. cerevisiae rad14 strain growth inhibition, hits give high values
Method in brief: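 Screen for anticancer potential: a yeast strain altered in DNA damage repair is grown with compound, and reduced growth is quantified against vehicle controls.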

[8] = NCI Yeast Anticancer Drug Screen. Data for the sgs1 mgt1 strain (AID 161);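 note: 0% = growth of cultures given vehicle only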; details: S. cerevisiae sgs1 mgt1 strain, hits give high values
Method in brief: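 Growth of a repair-deficient yeast mutant was monitored after compound treatment and expressed as inhibition relative to vehicle-treated cultures.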

[9] = NCI Yeast Anticancer Drug Screen. Data for the cln2 rad14 strain (AID 165);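 note: 0% = growth equal to vehicle treated cultures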; details: S. cerevisiae cln2 rad14 strain, hits give high values
Method in brief: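 Relative to vehicle controls, growth inhibition of compound-treated cln2 rad14 yeast was recorded.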

[10] = NCI Yeast Anticancer Drug Screen. Data for the bub3 strain (AID 167); details: S. cerevisiae bub3 mutant strain, hits give high values
Method in brief: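 Screening used yeast with an engineered genetic alteration affecting cell cycle control. Compound-exposed cultures were compared with vehicle cultures, and reduced growth was taken as inhibition.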

[11] = NCI Yeast Anticancer Drug Screen. Data for the wt2 strain (AID 169);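 note: 0% = growth of vehicle-treated yeast cultures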; details: S. cerevisiae wt2 strain growth inhibition, hits give high values
Method in brief: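 Values express reduction in yeast growth under compound treatment, referenced to vehicle-treated cells.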

[12] = NCI Yeast Anticancer Drug Screen. Data for the mlh1 strain (AID 171);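 note: 0% = growth of vehicle-treated control cultures of the same strain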; details: S. cerevisiae mlh1 strain growth inhibition, hits give high values
Method in brief: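 Steps: expose the defined-mutant yeast strain to compound; expose a parallel culture to vehicle; measure growth; express compound effect as inhibition relative to the vehicle culture.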

[13] = NCI Yeast Anticancer Drug Screen. Data for the sgs1 strain (AID 173);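 note: 0% = growth of vehicle-only control cultures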; details: S. cerevisiae sgs1 mutant, hits give high values
Method in brief: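 Treat defined-mutant yeast with compound; measure growth; calculate inhibition relative to vehicle-treated cells.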

[14] = NCI Yeast Anticancer Drug Screen. Data for the mlh1 rad18 strain (AID 175); details: S. cerevisiae mlh1 rad18 strain growth inhibition, hits give high values
Method in brief: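 Test agents were incubated with a yeast strain of defined genotype (DNA damage repair defect). Inhibition of growth was derived by comparison with vehicle-exposed cultures.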

[15] = NCI Yeast Anticancer Drug Screen. Data for the rad18 strain (AID 177); details: S. cerevisiae rad18 mutant growth inhibition, hits give high values
Method in brief: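 A genetically defined yeast mutant impaired in DNA damage repair was treated with test compounds, then its growth was measured against cultures receiving vehicle alone.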

[16] = at 5.0 µM (retest, dose inferred, filed as 0.5)
[17] = at 50.0 µM (retest, dose inferred, filed as 5.0)

Measured: growth inhibition

O=C(NNc1ccnc2cc(Cl)ccc12)/C(=C\c1ccccc1Cl)NC(=O)c1ccccc1
inactive: [1]; at 1.2 µM 15% | [1]; at 3.7 µM 11% | [1]; at 11.0 µM 40% | [1]; at 33.0 µM 38% | [1]; at 100.0 µM 38% | [2]; at 1.2 µM -80% | [2]; at 3.7 µM -1% | [2]; at 11.0 µM 6% | [2]; at 33.0 µM 21% | [2]; at 100.0 µM 28% | [3]; at 1.2 µM 17% | [3]; at 3.7 µM 55% | [4]; at 1.2 µM 2% | [4]; at 3.7 µM 23% | [4]; at 11.0 µM 32% | [4]; at 33.0 µM 61% | [4]; at 100.0 µM 62% | [5]; at 1.2 µM -1% | [5]; at 3.7 µM 4% | [5]; [16] -11% | [5]; at 11.0 µM 14% | [5]; at 33.0 µM 33% | [5]; [17] -18% | [5]; at 100.0 µM 30% | [6]; at 1.2 µM -5% | [6]; at 3.7 µM -1% | [6]; [16] -16% | [6]; at 11.0 µM -1% | [6]; at 33.0 µM 20% | [6]; [17] -30% | [6]; at 50.0 µM 39.6% | [6]; at 100.0 µM 14% | [7]; at 1.2 µM -2% | [7]; at 3.7 µM 1% | [7]; at 11.0 µM 1% | [7]; at 33.0 µM 3% | [7]; at 100.0 µM 0% | [8]; [16] -8% | [8]; [17] -37% | [9]; [16] 8% | [9]; [17] 22% | [9]; at 50.0 µM 55.4% | [10]; at 1.2 µM 0% | [10]; at 3.7 µM 14% | [10]; [16] 5% | [10]; at 11.0 µM 50% | [11]; at 1.2 µM 4% | [11]; at 3.7 µM 28% | [11]; at 11.0 µM 45% | [11]; at 33.0 µM 38% | [11]; at 100.0 µM 31% | [12]; at 1.2 µM -1% | [12]; at 3.7 µM 0% | [12]; at 11.0 µM 7% | [12]; at 33.0 µM 26% | [12]; at 100.0 µM 24% | [13]; at 1.2 µM 1% | [13]; at 3.7 µM 6% | [13]; at 11.0 µM 13% | [13]; at 33.0 µM 38% | [13]; at 100.0 µM 38% | [14]; [16] -13% | [14]; [17] 7% | [15]; at 1.2 µM -1% | [15]; at 3.7 µM 10% | [15]; at 11.0 µM 34% | [15]; at 33.0 µM 64% | [15]; at 100.0 µM 67%
active: [3]; at 11.0 µM 91% | [3]; at 33.0 µM 95% | [3]; at 100.0 µM 89% | [5]; at 50.0 µM 86.1% | [8]; at 50.0 µM 73% | [10]; at 33.0 µM 76% | [10]; [17] 80% | [10]; at 50.0 µM 85.8% | [10]; at 100.0 µM 76% | [14]; at 50.0 µM 90.1%
